Measured values taken from PubChem BioAssay (NCATS).
Records with an inconclusive call do not appear. A call without a number means that no potency is given here. Unmarked numbers belong to inactive results. Active and inactive are the calls of the source. The call rests on the fitted dose curve; in most records, active means well fitted activation curve with a large enough effect; inconclusive means small, poorly fitted or top-dose-only effect; inactive means flat fitted curve, though single readings scatter.

assay: Primary redox qHTS assay for identification of artifact compounds. (AID 1845223); conditions: Amplex Red/HRP redox cycling with DTT, fluorescence; series mostly up to 53.8 µM
Excerpt: PI: Alexander Tropsha Ph.D.
UNC Eshelman School of Pharmacy
University of North Carolina, Chapel Hill, North Carolina
Hits from high-throughput screening (HTS) of chemical libraries are often false positives due to their interference with the assay detection technology. In response to this problem, we generated the largest publicly available library of chemical liabilities and developed a free webtool to predict HTS artifacts, both of which are described herein. More specifically, we generated, curated, and integrated HTS datasets for thiol reactivity, redox activity, and luciferase (firefly and nano) activity. Using these curated datasets, we developed and validated several Quantitative Structure-Interference Relationship (QSIR) models to predict nuisance behavior. […] These models were employed for virtual profiling of the National Center for Advancing Translational Science's (NCATS) in-house library, and 256 compounds for each assay were selected for the experimental validation of nuisance behavior. The BA for these external predictions ranged from 58 to 78% for compounds within the applicability domains of the models. […] The models developed in this study, along with aggregation models previously developed by our group (SCAM Detective) were implemented in "Liability Predictor," an online tool which may be used as part of chemical library design or for triaging HTS hits. Both the models and the curated datasets are publicly available at https://liability.mml.unc.edu/.
SEQUENCE No. (e.g., 1, 2, 3, etc.); […] (e.g., Cells, Incubation, Reagent, etc.); VALUE; DESCRIPTION.
1; Reagent; 3 uL; Amplex Red and HRP mixture.
2; Compounds and control; 16 nL; Kalypsis pin tool (Wako USA) equipped with a 1536-well pin head. […]
6; Detection; Fluorescence, ViewLux microplate reader, 525 nm excitation, 598 nm emission.
NOTES (numbers refer to Sequence numbers above)
1. 3 uL of a mixture containing Amplex Red (25 uM final concentration) and horseradish peroxidase (HRP; 250 mU/mL final concentration) in assay buffer (HBSS) was dispensed into all wells of a 1536-well assay plate (solid-bottom black plate; Greiner Bio One, Monroe, NC).
2. A Wako Pin-tool (Wako Automation, Richmond, VA) was used to transfer 16 nL of compounds (consisting of 7-plates in qHTS format, final concentration range 18.3 nM to 114 uM) or control DA3003 (final concentration range 1.22 nM to 40 uM).
3. 15 min. incubation at room temperature protected from light.
4. 1 uL of DTT (prepared fresh; final concentration 250 uM) was dispensed for a final assay volume of 4 uL.
5. Plates were centrifuged (121xg, 15 seconds) and incubated for 30 minutes at room temperature protected from light.
6. Samples were read for fluorescence (Ex/Em = 525(20)/598(25) nm) on a ViewLux CCD imager (PerkinElmer). Data were normalized to DMSO (0% activity) and DA3003 (10 uM final concentration; 100% activity) and the resulting percent inhibition data were fitted to a 4-parameter Hill equation using NCATS in-house software.

Compound | Potency | redox activity (% of DA3003)
CS(=O)(=O)c1ccc([C@H](CC2CCCC2)C(=O)Nc2nccs2)cc1 | inactive | –
COc1cccc2cc3c(c(O[C@@H]4O[C@H](CO[C@@H]5O[C@H](CO)[C@@H](O)[C@H](O)[C@H]5O)[C@@H](O)[C@H](O)[C@H]4O)c12)C(C)OC3=O (stereo not given in full) | inactive | –
CC(C)CCC[C@@H](C)[C@H]1CC[C@H]2[C@@H]3CC(=O)[C@H]4C[C@@H](O)CC[C@]4(C)[C@H]3CC[C@]12C | inactive | –
CN[C@H](C(=O)N[C@H](C(=O)N(C)[C@H](/C=C(\C)C(=O)O)C(C)C)C(C)(C)C)C(C)(C)c1ccccc1 | inactive | –
CC1(C)CC2C(C1)C(C)(O)C13CC1(COC3=O)C2O (stereo not given) | inactive | –
CCOc1cc(C)c(Cl)cc1S(=O)(=O)n1cnc2ccccc21 | inactive | –
C=C1CCCC2(C)CC3(OC)OC(=O)C(C)=C3CC12 (stereo not given) | inactive | –
CC(=O)c1c(O)cc(O[C@@H]2O[C@H](CO)[C@@H](O)[C@H](O)[C@H]2O)cc1O | inactive | –
Cc1cc(Nc2ncc3cc(-c4c(Cl)cccc4Cl)c(=O)n(C)c3n2)ccc1F | inactive | –
C[C@@H]1CC[C@]2(C(=O)O)CC[C@]3(C)C(=CCC4[C@@]5(C)CC[C@H](O)C(C)(C)C5C(O)C[C@]43C)[C@@H]2[C@]1(C)O (stereo not given in full) | inactive | –
O=C(Nc1c(-c2cccs2)nc2ccccn12)c1ccc(Cl)cc1 | inactive | –
C[C@H]1CC(=O)Nc2cccc(-c3cnn(C(C)(C)C)c3)c2N1 | inactive | –
NC(=O)c1cnc(NCCc2ccc(O)c(Cl)c2)nc1NCc1ccccc1 | inactive | –
C=C1C(=O)O[C@H]2C1[C@H](OC(=O)/C(=C/CO)COC(=O)/C(C)=C/CO)CC(=C)[C@@H]1CC(=O)[C@@H](C)[C@@H]12 (stereo not given in full) | inactive | –
CC(O)/C=C/C1(O)C(C)C(O[C@@H]2O[C@H](CO)[C@@H](O)[C@H](O)[C@H]2O)C(O)CC1(C)C (stereo not given in full) | inactive | –
C=C1C(O)C[C@@H]2C(C(=O)O)=CO[C@@H](O[C@@H]3O[C@H](CO)[C@@H](O)[C@H](O)[C@H]3OC(=O)c3ccc(O)cc3)[C@H]12 (stereo not given in full) | inactive | –
C=C1C(=O)OC2C1C(O)CC1(C)C(O)CCC(C=O)C21 (stereo not given) | inactive | –
CC1(C)CC[C@]2(C(=O)O[C@@H]3O[C@H](CO)[C@@H](O)[C@H](O)[C@H]3O)CC[C@]3(C)C(=CCC4[C@@]5(C)C[C@@H](O)[C@H](O)C(C)(C)C5CC[C@]43C)C2[C@@H]1O (stereo not given in full) | inactive | –
Cc1cc(-c2cc(O)ccc2Cl)cc2nnc(Nc3ccc(OCCN4CCCC4)cc3)nc12 | inactive | –
COc1cc2nc(N3CCC(N4CCCCC4)CC3)nc(NC3CCCCCC3)c2cc1OC | inactive | –

Compound | Potency | redox activity (% of DA3003)
C=CC1C(OC2OC(CO)C(O)C(O)C2O)OC=C2C(=O)N3C(C(=O)O)Cc4c([nH]c5ccccc45)C3CC21 (stereo not given) | inactive | –
CC1C=CC2CCCCC2C1CCC1CC(O)CC(=O)O1 (stereo not given) | inactive | –
O=C(O)c1cc2cccc([N+](=O)[O-])c2[nH]1 | inactive | –
C[C@@]12C[C@]3(O)O[C@H](O1)[C@]1(COC(=O)c4ccccc4)[C@H]3C[C@@]12O[C@@H]1O[C@H](CO)[C@@H](O)[C@H](O)[C@H]1O | inactive | –
O=C(Nc1ccn[nH]1)c1c(F)cccc1F | inactive | –
Cc1cccc(C)c1-n1c(=O)c2cnc(Nc3ccc(N4CCN(C)CC4)cc3)nc2n2c3ccccc3nc12 | inactive | –
COc1ccc(C(=O)C2CCN(CC(=O)N(Cc3nc4c(c(=O)[nH]3)COCC4)CC3CC3)CC2)cc1 | inactive | –
CC1(C)CC[C@]2(C(=O)O)CC[C@]3(C)C(=CCC4[C@@]5(C)CC[C@H](O[C@@H]6O[C@H](CO)[C@@H](O)[C@H](O)[C@H]6O[C@@H]6O[C@H](CO)[C@@H](O)[C@H](O)[C@H]6O)[C@@](C)(CO)C5CC[C@]43C)[C@@H]2C1 (stereo not given in full) | inactive | –
C=C1C(O)CC2C(C(=O)O)=COC(O[C@@H]3O[C@H](COC(=O)/C=C/c4ccc(O)cc4)[C@@H](O)[C@H](O)[C@H]3O)C12 (stereo not given in full) | inactive | –
C=C(C)C1Cc2cc(C(=O)OC3OC(CO)C(O)C(O)C3O)ccc2O1 (stereo not given) | inactive | –
CC(C)=CCC/C(C)=C/CCC1(C)Oc2c(c(O)cc3c2CN(C(CCC(=O)O)C(=O)O)C3=O)CC1O (stereo not given) | inactive | –
C[C@H](NC(=O)CCc1nc2ccccc2c(=O)[nH]1)c1ccccc1 | inactive | –
CCOc1cc(C(=O)N2CCC(N3CCN(C)CC3)CC2)ccc1Nc1ncc2c(n1)N(C1CCCC1)c1ccccc1C(=O)N2C | inactive | –
CC1(C)CC(NC(=O)C(=O)Nc2ccc(Br)cc2)CC(C)(C)N1 | inactive | –
CC12CCC(=O)C=C1C(O)CC1C2C(O)CC2(C)C1CC[C@]2(O)C(=O)CO (stereo not given in full) | – | -2.06% [at 11.5 µM]
CC(O)/C=C/C1(O)C2(C)COC1(C)CC(O)C2 (stereo not given) | inactive | –
CCCCNc1ccc(-c2ccc(CN3CCOCC3)cn2)c(NC2CCC(O)CC2)c1 (stereo not given) | inactive | –
COc1ccc2nc(S(=O)(=O)Cc3ncc(C)c(OC)c3C)[nH]c2c1 | inactive | –
CC1(C)CC[C@]2(C(=O)O)CC[C@]3(C)C(=CCC4[C@@]5(C)C[C@@H](O)[C@H](O)C(C)(C)C5CC[C@]43C)C2C1 (stereo not given in full) | inactive | –
C1CCC[C@H]2CCCN3CC[C@@H](CCCCCC[C@@H]4CCCN5CC[C@@H](CC1)O[C@@H]45)O[C@@H]23 | – | -1.13% [at 0.0963 µM]
